Measurements reported in PubChem BioAssay AID430 (Sanford-Burnham Center for Chemical Genomics, 2006).
Among all 63,000 compounds or so, about 1,100 (1.7%) were called active. The sample holds actives, similar compounds and a random draw of the others, so the mix is not that of the screen. Potency and affinity values are given separately. A number with no mark means an inactive call. Cut-off read from the data, not from the text of the source: active = cytotoxicity above about 50%; inactive = the rest.

Test: HPDE-C7 pancreatic duct cell viability loss – fluorescence, HTS (AID 430);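 note: cells exposed to compound for 48 hours before viability readout; 0% = vehicle and 100% = reference cytotoxic drug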
Details: HPDE-C7 pancreatic duct cells viability, at 10 µM, stronger effect = higher value

Structure (SMILES)	cytotoxicity
Cn1c(CNC(=O)c2ccc(F)cc2)nc2ccccc21	0.8%
Cc1noc(C)c1CSc1nc2ccccc2nc1NS(=O)(=O)c1ccc(Cl)cc1	81.1% (active)
CCC(C)Oc1cccc(C(=O)Nc2ccccc2N2CCOCC2)c1 (configuration not stated)	1.7%
Cc1nnc2n1N=CC=C(C(C)(C)C)S2	-5.2%
O=S(=O)(NCC1CC1)c1cccc(S(=O)(=O)N2CCCC2)c1	-7.4%
CCOC(=O)c1cc(NC(=O)Nc2ccc(OC)c(OC)c2)c(C)nc1C	5.7%
CCc1c(C)nc2cc(-c3ccc(OC)c(OC)c3)nn2c1N1CCCC1	8.9%
COc1ccccc1CNC(=O)CN(c1ccc(C)cc1)S(=O)(=O)c1c(C)n[nH]c1C	4.9%
O=C(Nc1cc(=O)c2ccccc2o1)N1CCOCC1	11.2%
CCN(C(=O)CSc1nc2nc(C)cc(C)n2n1)c1cccc(C)c1	-9%
O=C1CC(c2ccco2)CC(O)=C1C=NCCN1CCNCC1 (configuration not stated)	-17.7%
COc1ccc(C(=O)Oc2ccc3c(c2)OCO3)cc1OC	-13.3%
CCc1nnc(NC(=O)CSc2nnc(-c3ccccc3OC)n2-c2ccccc2)s1	-8.7%
C1=C(CCNc2ncnc3nc[nH]c23)CCCC1	0%
CC1(C)Cc2c(c(=S)nc(-c3ccccc3)n2CCN2CCOCC2)CO1	-21.2%
CCCCN(CC)S(=O)(=O)c1ccc(C(=O)Nc2nnc(CSC)o2)cc1	23.6%
COC(=O)C1(C)NC(c2cccs2)C2C(=O)N(c3ccc(F)cc3)C(=O)C21 (configuration not stated)	3.3%
COCCN1C=C(C(=O)OC)C(c2ccc(OC)c(OC)c2)C(C(=O)OC)=C1	-14.4%
COc1ccccc1S(=O)(=O)Cc1ccc(C(=O)NC(C)c2ccc3c(c2)OCCO3)o1 (configuration not stated)	-4.2%
O=C(CN1CCOc2ccccc21)N1CCCC1	4.1%
C#CCSC1=C(C#N)C(c2cccs2)C(C(=O)OCC)=C(C)N1 (configuration not stated)	53% (active)
CCC(=O)N1CCc2cc(Br)cc(S(=O)(=O)N3CCCCCC3)c21	-12.2%
COc1ccc(-c2[nH]c(-c3ccc(F)cc3)nc2SCC(=O)NCc2ccco2)cc1OC	0.1%
Cc1nc2oc3c(NCC4CCCO4)ncnc3c2c2c1COC(C)(C)C2 (configuration not stated)	-3.9%
COc1cc(-c2ccc(NC(=O)CN3CCCCC3)c(OC)c2)ccc1NC(=O)CN1CCCCC1	-11.3%

Structure (SMILES)	cytotoxicity
O=C(CCN1CCc2ccccc2C1)Nc1ccc2c(c1)OCO2	2.3%
COc1ccc(CN2CCN(S(=O)(=O)c3ccccc3)CC2)c(OC)c1	-0.4%
FC(F)(F)c1cc(-c2ccco2)nc(-n2nnc3ccccc32)n1	5.9%
CCc1nnc(NC(=O)CSc2nc3c(cc2C#N)CCC3)s1	30.8%
COCCN1C(=O)C(=O)/C(=C(/O)c2ccc(OC(C)C)cc2)C1c1cccnc1 (configuration not stated)	-2.7%
S=C(N=Nc1ccccc1)NNc1ccccc1	58.8% (active)
Cn1c(NCC(O)c2ccccc2)nc2c1c(=O)n(Cc1ccc(Cl)cc1)c(=O)n2C (configuration not stated)	53.2% (active)
Cc1ccc(-c2cc(-c3ccc(C)o3)nc(N)c2C#N)cc1	20.9%
CCOCCN1CCN(c2c(C)c(C)nc3cc(-c4cc(OC)cc(OC)c4)nn23)CC1	21.4%
c1csc(-c2nnsc2-c2nc3ccccc3[nH]2)c1	7.2%
CCn1c(SCC(=O)c2cc(OC)ccc2OC)nnc1-c1ccncc1	6.4%
CN(C)c1ccc(C(=O)Nc2nnc(-c3ccc(Cl)cc3)o2)cc1	31.7%
CC(C)c1nnc(NC(=O)c2c(O)c3cccc4c3n(c2=O)CCC4)s1	46.3%
Cc1c(NC(=O)Nc2ccc(Cl)c(Cl)c2)c(=O)n(-c2ccccc2)n1C	65.8% (active)
O=S(=O)(c1cccc(Cl)c1Cl)N1CCCCC1	-8.6%
C=CCn1c(SCCC(=O)O)nc2c1c(=O)n(C)c(=O)n2C	-15.6%
CCOCCOC(=O)C1=C(C)N(C)C(=O)NC1c1ccccc1Cl (configuration not stated)	-0.5%
CN1CCN(c2nc(-c3cccnc3)nc3ccccc23)CC1	-0.2%
Cc1cccc(C)c1-n1nnnc1S(=O)(=O)Cc1ccccc1Cl	1%
CCCOc1c(OC)cccc1C1CC(=O)Nc2cc(OC)c(OC)c(OC)c21 (configuration not stated)	10.7%
CCOC(=O)c1[nH]c(C)c(C(=O)Nc2ccccc2C)c1C	52.4% (active)
COc1ccc(CCNC(=O)Cn2c(-c3nonc3N)nc3ccccc32)cc1OC	6.6%
COC(=O)c1c(-c2ccc(F)cc2)noc1N	-23.1%
COC(=O)C(C)NC(=O)C1CCCN1S(=O)(=O)c1cc(C)c(Cl)cc1C (configuration not stated)	7.8%
CC(=O)C1=C(C)NC(SCC(=O)c2ccc(Cl)c(Cl)c2)=C(C#N)C1c1ccco1 (configuration not stated)	75.6% (active)

Structure (SMILES)	cytotoxicity
c1ccc(CN2CCN(c3ncnc4nc[nH]c34)CC2)cc1	8.4%
Cc1cc2c(cc(C(=O)OCC(=O)NCc3cccs3)n2C(C)C)o1	57.6% (active)
Cn1c(C(=O)Nc2ccc3c(c2)OCCO3)cc2c(=O)n(C)c3ccccc3c21	60% (active)
O=C(Nc1cc(C(F)(F)F)ccc1N1CCOCC1)c1c(F)c(F)c(F)c(F)c1F	51% (active)
CC(=O)c1ccc(Oc2cc(C)nc(-n3nc(C)cc3C)n2)cc1	60.3% (active)
COc1cc(OC)cc(-n2c3nc4ccccc4nc3c3c(=O)n(CC4CCCO4)cnc32)c1 (configuration not stated)	-11.1%
Cc1cc(C(=O)NCCCN2CCOCC2)n(-c2ccccc2)n1	1.2%
COC(=O)C1=C(N)OC2=C(C(=O)CC(C)(C)C2)C1c1ccoc1 (configuration not stated)	-0.4%
N#Cc1cc2c(nc1SCC(=O)NCc1ccc3c(c1)OCO3)CCCCC2	-27.8%
O=S(=O)(Nc1nnc(-c2ccccc2)s1)c1ccc(Cl)cc1	8.8%
O=C(O)c1c[nH]ccc1=O	-18.4%
Cc1ccc(OCc2nc(-c3ccccn3)no2)c(Br)c1	12.5%
COc1ccc2c(c1)[nH]c1c(=O)n(CCN3CCCC3)cnc12	-19.4%
O=C(Cn1c(=O)n2ncnc2c2c3c(sc21)CCCC3)c1ccccc1	-18.5%
Cc1ccc(C2(C(F)(F)F)NC(=O)N3CCN=C3S2)cc1 (configuration not stated)	81.6% (active)
Cc1cc(C)c2c(c1)-c1c(ssc1=S)C(C)(C)N2C(=O)CSc1nncn1C	56.7% (active)
COC(=O)c1cc(=O)n(Cc2ccco2)c(=Nc2ccc(F)c(Cl)c2)s1	82.7% (active)
Cc1ccc(C(=O)C2=C(O)C(=O)N(c3ncccn3)C2c2ccc(Cl)cc2)o1 (configuration not stated)	68.3% (active)
COc1ccc(OC)c(NC(=O)CSC2=C(C#N)C(c3ccco3)C3=C(CCCC3=O)N2)c1 (configuration not stated)	-1.5%
O=C(NCc1ccccn1)c1coc(=O)c(Br)c1	52.2% (active)
COc1ccc(OC)c(NS(=O)(=O)c2ccc(N3CCCC3=O)cc2)c1	75.9% (active)
CCS(=O)(=O)Nc1ccc(Cc2ccncc2)cc1	-12.1%
COC(=O)CN1C(=O)C(O)(CC(=O)c2ccc(C)cc2)c2ccccc21 (configuration not stated)	-28.9%
CCN(CCCNC(=O)C1CCN(S(=O)(=O)CC)CC1)c1ccccc1	-4%
COc1ccc(OC)c(NC(=O)CN(c2ccc(C)cc2)S(=O)(=O)c2c(C)noc2C)c1	4.3%

Structure (SMILES)	cytotoxicity
COc1ccc(NC(=O)CSc2nnc(CNC(=O)c3ccco3)o2)c(OC)c1	-0.9%
c1coc(-c2nnc(NC3=NCCC3)o2)c1	7.5%
COc1cccc(-c2nc(NCC3CCCO3)c3ccccc3n2)c1O (configuration not stated)	52.2% (active)
Oc1ccccc1-c1cc(-c2cccc(F)c2)n[nH]1	3.1%
CCOC(=O)c1sc(NC(=O)c2ccc(S(=O)(=O)N3CCOCC3)cc2)cc1C	-2.3%
COc1ccc(C2C(C(C)=O)=C(O)C(=O)N2C)c(OC)c1 (configuration not stated)	6.1%
CCOc1ccccc1-c1nn2c(Cc3ccccc3)nnc2s1	-4.2%
Cc1ccc(NC(=O)Nc2ccc3c(c2)N(C)C(=O)CS3)nc1	-4.8%
CCC(C(=O)c1ccc(O)cc1)c1ccccc1 (configuration not stated)	9.4%
C=C1c2ccc(C)cc2NC(=O)N1c1ccccc1	-11.1%
COc1ccc(S(=O)(=O)N(C)CC(=O)O)c2ccccc12	1.2%
O=C(NC1CCCCC1)C(c1ccc(F)cc1)N(Cc1ccco1)C(=O)Cn1nnc2ccccc21 (configuration not stated)	-13.1%
N#Cc1ccsc1NC(=O)CSc1ncn[nH]1	-0.1%
COc1ccc(-c2nnc(-c3cccs3)o2)cc1OC	-10.3%
COC(=O)c1c(NC(C)=O)sc2c1CCCC2	-2%
COc1ccc(C(C)=O)cc1COC(=O)c1c(C)noc1C	7.1%
CCOC(=O)COC(=O)c1ccc(O)cc1	-3.6%
CCC(c1nnnn1CCc1ccccc1)N(Cc1ccco1)Cc1cc2cc(C)cc(C)c2[nH]c1=O (configuration not stated)	10.7%
Cc1nc(CNS(=O)(=O)c2ccc3c(c2)CCCC3)cs1	-11.4%
CCOc1ccc(CN(CCO)CCO)cc1C(=O)OC	-17%
Cc1nnc(C)n1/N=C/c1cc(Br)cc(Br)c1O	79.9% (active)
CCC(=O)N1CC23C=CC(CC2CC12CCCCC2)O3 (configuration not stated)	-6.8%
